Hits are enriched below; roughly 1.1% of the tested compounds scored in any of these assays.
ALOX12 inh = inhibitors of human 12S-lipoxygenase ALOX12. P18054. purified 12hLO, xylenol orange hydroperoxide absorbance. Potency, µM (doses to about 108 µM), hits mostly inhibitors. actives 1.1% (n = 580,000). AID 1671190
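Purified human 12hLO at 150 nM in 25 mM Hepes, 0.01% Triton X-100, pH 7.0, preincubated 15 min at room temperature with compound. Reaction started with 40 uM arachidonic acid, 30 min at room temperature. Hydroperoxide measured by Fe-xylenol orange, 573/405 nm absorbance ratio.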
Eya2 phos inh = Eya2 (human) phosphatase inhibition; recombinant Eya2, OMFP fluorescence dephosphorylation (OMFP is methylfluorescein phosphate); AID 488837; O00167; Potency, µM (titrated, usually from 76.9 µM), actives largely listed as inhibitors; actives 0.006% (n = 330,000)
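Eya2 protein (added as 0.2 uM solution) was preincubated with compound for 10 min at ambient temperature in 50 mM HEPES pH 7.5, 50 mM NaCl, 5 uM MgCl2, 0.05% BSA, 1 mM DTT. OMFP (added at 50 uM) then reacted 10 min; fluorescence read at 485/525 nm.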
PTAP TSG101 blk = blocks PTAP/TSG101 interaction to inhibit HIV-1 budding; Fluorescence polarization, FITC-PTAP peptide / Tsg101 binding; Potency, µM (highest dose often 115 µM), actives largely listed as inhibitors; 340,000 tested, under 10 active; active = well fitted inhibition curve with a large enough effect in the main read-out, with a control signal flat, not every such curve was filed as active; inconclusive = small, poorly fitted or top-dose-only effect, or effect the other way, or a change in a side signal; inactive = no such curve, though single readings can be large or run the other way
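Compounds were pin-transferred onto Tsg101 binding domain (10 uM final) in HEPES pH 7.5 buffer, then FITC-PTAP peptide was added at 50 nM final. After 20 min at RT, polarization reported peptide displacement across a qHTS concentration series.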
USP2a inh = inhibitors of human ubiquitin-specific protease USP2a. USP2 core, Ub-CHOP2 coupled fluorogenic reporter, 485/531. Potency, µM (series often up to 38.3 µM), hits mostly inhibitors. actives 0.01% (n = 330,000). AID 463254
Target sequence (O75604 whole entry, looked up): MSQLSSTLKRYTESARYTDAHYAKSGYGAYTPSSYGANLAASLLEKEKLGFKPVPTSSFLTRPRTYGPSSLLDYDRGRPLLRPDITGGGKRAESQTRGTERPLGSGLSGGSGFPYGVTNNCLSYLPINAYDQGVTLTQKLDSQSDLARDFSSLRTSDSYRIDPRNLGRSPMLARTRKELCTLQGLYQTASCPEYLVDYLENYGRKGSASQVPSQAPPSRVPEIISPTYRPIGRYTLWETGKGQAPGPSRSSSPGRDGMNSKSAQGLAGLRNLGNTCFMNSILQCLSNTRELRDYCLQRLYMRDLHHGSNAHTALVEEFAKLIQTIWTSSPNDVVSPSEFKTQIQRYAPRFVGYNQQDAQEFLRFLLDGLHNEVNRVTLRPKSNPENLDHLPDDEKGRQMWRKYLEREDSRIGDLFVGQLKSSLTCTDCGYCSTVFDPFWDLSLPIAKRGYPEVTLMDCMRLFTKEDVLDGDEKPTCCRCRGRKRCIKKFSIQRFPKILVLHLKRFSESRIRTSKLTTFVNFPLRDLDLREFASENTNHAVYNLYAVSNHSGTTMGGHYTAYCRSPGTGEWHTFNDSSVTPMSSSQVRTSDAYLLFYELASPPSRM
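Cell-free coupled assay: 10nM USP2 core preincubated 30min RT with compound in Tris-HCl pH 8.0/CaCl2/CHAPS buffer, then 25nM Ub-CHOP2 and 25nM reporter substrate; fluorescence (Ex 485/Em 531) read after 60min RT, normalized to NEM inhibition, concentration-response curves fitted.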
A number is an active result; – = inactive; ? = inconclusive; · = not tested or not shown; ! = not confirmed by another sample; [ ] = another dose, or the depositor's remark. Unless noted, calls come from the whole dose curve; as a rule, active = well fitted curve in the direction sought with a large enough effect; inconclusive = small, poorly fitted or top-dose-only effect, or another doubt; inactive = no such curve, though single readings can be large; an effect the other way counts as inactive or inconclusive.

SMILES | ALOX12 inh | Eya2 phos inh | PTAP TSG101 blk | USP2a inh
CCN(CC)C(=S)SSC(=S)N(CC)CC | 1.1µM! | – | – | –
O=C(O)C(c1c[nH]c2ccccc12)N1CCN(c2ncc(Br)cn2)CC1 (stereo unspecified) | – | · | · | ·
CC(C)CSc1n[nH]c(=S)s1 | 22µM | – | – | –
Cc1ccc(N=CNc2ccc(C)cc2C)c(C)c1 | – | – | – | –
O=C(NCC1CCCCN1)c1cc(OCC(F)(F)F)ccc1OCC(F)(F)F (stereo unspecified) | 1.53µM! | – | – | –
COc1ccc(O)c(C(=O)c2cc(SCC(=O)O)c3nc4sc5c(c4c(=O)n3c2)CCCC5)c1 | 35.5µM | – | – | –
C=CCn1c(SCC(=O)c2ccc(O)c(O)c2)nnc1-c1cccc(C)c1 | 8.91µM | – | – | –
Oc1cccnc1SCc1ccccc1 | 6.31µM | – | – | –
CCCCOc1cccc(C(=O)NC(=S)Nc2cccc(C(F)(F)F)c2)c1 | 31.6µM | – | – | –
Cc1ccc(S(=O)(=O)Nc2ccccc2NS(=O)(=O)c2ccc(C)cc2)cc1 | 7.94µM | · | · | ·
S=c1[nH]nc(CSCc2ccccc2Cl)n1C1CCCCC1 | 44.7µM | – | – | –
Cc1ccccc1-c1nc(NCc2cccnc2)c2ccccc2n1 | 28.2µM | · | · | ·
O=C1c2ccccc2C(Nc2cccnc2)N1Cc1ccccc1 (stereo unspecified) | – | – | – | –
Cc1[nH]n(-c2ccccc2)c(=O)c1C(c1cccc([N+](=O)[O-])c1O)c1c(C)[nH]n(-c2ccccc2)c1=O | 25.1µM | – | – | –
COc1cc(CN2CCN(c3ncc(Cc4ccccc4)cn3)CC2)cc(OC)c1 | – | · | · | ·
O=C1C(c2ccccc2)=S=C2C=Cc3ccccc3N12 | 22µM | · | · | ·
NCc1ccccc1-c1cccc(Cl)c1 | –[12.5 µM] | · | · | ·
Cc1[nH]c(=O)[nH]c(=O)c1Sc1ccccc1[N+](=O)[O-] | – | – | – | –
COc1ccc(/C=C2/SC(=S)N(CCCC(=O)Nc3cccc(O)c3)C2=O)cc1 | – | – | – | –
CC(Oc1ccc(Cl)cc1)C(=O)NNC(=S)NC(=O)c1ccco1 (stereo unspecified) | 44.7µM | – | – | –
O=C(Cc1cccc(F)c1)N1CCC2(CC1)NC(=O)N(c1cccc(F)c1)N2 | 6.3µM | · | · | ·
c1ccc2sc(SN3CCOCC3)nc2c1 | 12.6µM! | – | – | –
Cc1noc(C)c1-c1cc2c(cc(-c3ccccc3)n2C)c(Nc2ccncn2)n1 | – | · | · | ·
CC(CSc1n[nH]c(=S)s1)c1ccccc1 (stereo unspecified) | ? | · | – | ·
O=C(O)C1Nc2c(Cl)cc(Cl)c(Cl)c2C2C=CCC12 (stereo unspecified) | 3.16µM | · | – | ·
SMILES | ALOX12 inh | Eya2 phos inh | PTAP TSG101 blk | USP2a inh
O=[N+]([O-])c1ccc(C=NNC(=S)NN=Cc2ccc([N+](=O)[O-])cc2)cc1 | ? | · | – | ·
Cc1cccc(NC(=S)N(Cc2ccc(Br)cc2)Cc2ccc(C(=O)O)cc2)c1 | – | – | – | –
O=C1COCC2(CN(Cc3ccsc3)C2)CN1Cc1cccc(OC(F)(F)F)c1 | – | · | · | ·
c1ccc(OCCN2CCC(c3nc4ccccc4s3)CC2)cc1 | 5.01µM | · | · | ·
COc1ccc(CCc2nc3nccc(-c4ccc(OC)c(OC)c4)n3n2)cc1 | – | · | · | ·
Cc1ccc(C2NC(=O)N(CC(=O)Nc3ccc(Br)c(C)c3)C3=C2C(=O)OC3)cc1 (stereo unspecified) | 8.9µM | · | · | ·
CN1[C@@H](CCC(=O)NCc2cccs2)CNC(=O)[C@@H]2[C@H]1CCN2Cc1ccccc1 | – | · | · | ·
COc1ccc(Cc2nc3nccc(-c4ccc(OC)c(OC)c4)n3n2)cc1 | – | · | · | ·
CCCc1cc(=O)n(-c2nc3ccccc3s2)[nH]1 | – | – | – | –
Cc1c(-c2cccc(Cl)c2)nc2ccccc2c1C(=O)NC1CCCCC1C (stereo unspecified) | – | · | · | ·
NC(=S)N/N=C1\CC(c2ccc3c(c2)OCCO3)Oc2ccc(F)cc21 (stereo unspecified) | ? | – | – | –
CC(=O)N(\C=C/C=C/C=C1\Sc2ccccc2C1=O)c1ccccc1 | 15.8µM | – | – | –
Cc1cc(O)c2c(c1O)C(=O)C(O)=C(O)C2=O | 28.2µM | · | · | ·
CC(C)(C)c1cc(NCc2cccnc2)n2ncc(-c3ccccc3)c2n1 | – | · | · | ·
COc1cc2ccccc2cc1C(=O)N1CCC(C(=O)c2ccc3c(c2)OCCO3)CC1 | – | · | · | ·
CCCc1c(C)nc2ccccc2c1SCCC(=O)O | – | · | · | ·
N/C(CN1CCCC1)=N\O | – | · | · | ·
O=C1NC(=Nc2ccc(Cl)cc2)/C(=C/c2ccco2)S1 | 25.1µM | – | – | –
CCN(CC)C(=O)c1sc2nc(-c3cccs3)cc(-c3ccc(Cl)cc3)c2c1N | – | – | ? | ?
COC(=O)C1=C(C)N(Cc2ccc(Cl)cc2)C(=S)NC1c1ccc(F)cc1 (stereo unspecified) | 39.8µM | · | · | ·
O=C1OCC2=C1C(c1ccc3c(c1)OCO3)CC(=O)N2c1ccc(C(F)(F)F)cc1 (stereo unspecified) | – | · | · | ·
CCCCc1cc(C[C@@H]2C[C@H](NC(=O)c3cccc(F)c3)C2(C)C)no1 | – | · | · | ·
CC1(C)[C@H](Cc2cc(CN3CCOCC3)on2)C[C@@H]1NCc1ccccc1O | – | · | · | ·
CC(=O)c1ccc(NC(=O)Cn2nc(-n3nc(C)cc3C)ccc2=O)cc1 | – | · | · | ·
CC(=O)/C=C/C1C(C)=CCC(C)C1(C)C (stereo unspecified) | – | · | · | ·
SMILES | ALOX12 inh | Eya2 phos inh | PTAP TSG101 blk | USP2a inh
Cc1[nH]c(-c2ccccc2)nc1C(=O)O | – | · | · | ·
CC(O)(c1ccc(F)c(F)c1)c1nc(-c2csc3ccccc23)cs1 (stereo unspecified) | 44.7µM | · | · | ·
Cc1ccc(NC(=O)C(C)n2cccn2)c(Br)c1 (stereo unspecified) | – | · | · | ·
COC(=O)c1c(C)sc(-c2c(-c3ccc4c(c3)OCCO4)[nH]c3[nH]c(=O)[nH]c(=O)c23)c1O | 25µM | · | · | ·
COCCCOc1ccnc(CS(=O)c2nc3ccccc3[nH]2)c1C (stereo unspecified) | 44.7µM! | – | – | –
CC(C)COc1ccc(-c2nn(-c3ccccc3)cc2/C=C2/SC(=S)N(CC(=O)O)C2=O)cc1 | 45µM | – | – | –
O=C(/C=C/c1ccco1)c1cccc([N+](=O)[O-])c1 | 25.1µM | · | – | ·
Oc1cc2ccccc2cc1-c1n[nH]c(=S)n1Cc1ccco1 | 39.8µM | – | – | –
Cc1ccccc1NC(=S)NCCc1c[nH]c2ccccc12 | ? | – | – | –
CSC1=NSC2=NC(=O)/C(=C\c3cccs3)C(=N)N12 | – | – | – | –
O=C1Cc2cc(S(=O)(=O)N3CCN(C(=O)Nc4ccccc4)CC3)ccc2N1 | – | · | · | ·
COc1ccc(N2CCN(C(c3cc(OC)ccc3OC)c3nnnn3Cc3ccco3)CC2)cc1 (stereo unspecified) | 22.4µM | – | – | –
O=S(=O)(c1ccccc1)N1CCN(Cc2c(O)ccc3ccccc23)CC1 | 7.08µM | – | – | –
CCc1ccc(-c2cn(C3CCCCC3)c(=S)[nH]2)cc1 | 20µM | – | – | –
O=c1ccc2cc3c4c(c2o1)CCCN4CCC3 | – | – | ? | ?
Cc1ccc(Cn2c(C3CCN(C(=O)c4ccc(C#N)cc4)CC3)n[nH]c2=O)cc1 | 6.31µM | · | · | ·
Cc1c(CC(=O)NCCc2cccc(F)c2)c(=O)oc2cc(O)ccc12 | – | · | · | ·

From PubChem BioAssay
